Source: ChEMBL document CHEMBL3988442, “University of Dundee, Small-Polar-MMV Screening Library” (2021)
For some assays here: Results with a measured potency or affinity are listed apart.

Experiments:
Design in all cases: scale not given: direction of the effect not stated beside the values
[1] = biological target: Protein translocase subunit SecA (Escherichia coli (strain K12)) (UniProt P10408); experiment: Assay to Identify E. coli SecA ATPase Inhibitors; type: functional; details: 30 µM
[2] = biological target: T1, Ubiquitin-activating enzyme e1, putative (Leishmania donovani (strain BPK282A1)) (UniProt E9BSI1); experiment: Leishmania donovani Ubiquitin Activating Enzyme (LdE1); type: functional; details: 30 µM
T1 sequence (whole entry): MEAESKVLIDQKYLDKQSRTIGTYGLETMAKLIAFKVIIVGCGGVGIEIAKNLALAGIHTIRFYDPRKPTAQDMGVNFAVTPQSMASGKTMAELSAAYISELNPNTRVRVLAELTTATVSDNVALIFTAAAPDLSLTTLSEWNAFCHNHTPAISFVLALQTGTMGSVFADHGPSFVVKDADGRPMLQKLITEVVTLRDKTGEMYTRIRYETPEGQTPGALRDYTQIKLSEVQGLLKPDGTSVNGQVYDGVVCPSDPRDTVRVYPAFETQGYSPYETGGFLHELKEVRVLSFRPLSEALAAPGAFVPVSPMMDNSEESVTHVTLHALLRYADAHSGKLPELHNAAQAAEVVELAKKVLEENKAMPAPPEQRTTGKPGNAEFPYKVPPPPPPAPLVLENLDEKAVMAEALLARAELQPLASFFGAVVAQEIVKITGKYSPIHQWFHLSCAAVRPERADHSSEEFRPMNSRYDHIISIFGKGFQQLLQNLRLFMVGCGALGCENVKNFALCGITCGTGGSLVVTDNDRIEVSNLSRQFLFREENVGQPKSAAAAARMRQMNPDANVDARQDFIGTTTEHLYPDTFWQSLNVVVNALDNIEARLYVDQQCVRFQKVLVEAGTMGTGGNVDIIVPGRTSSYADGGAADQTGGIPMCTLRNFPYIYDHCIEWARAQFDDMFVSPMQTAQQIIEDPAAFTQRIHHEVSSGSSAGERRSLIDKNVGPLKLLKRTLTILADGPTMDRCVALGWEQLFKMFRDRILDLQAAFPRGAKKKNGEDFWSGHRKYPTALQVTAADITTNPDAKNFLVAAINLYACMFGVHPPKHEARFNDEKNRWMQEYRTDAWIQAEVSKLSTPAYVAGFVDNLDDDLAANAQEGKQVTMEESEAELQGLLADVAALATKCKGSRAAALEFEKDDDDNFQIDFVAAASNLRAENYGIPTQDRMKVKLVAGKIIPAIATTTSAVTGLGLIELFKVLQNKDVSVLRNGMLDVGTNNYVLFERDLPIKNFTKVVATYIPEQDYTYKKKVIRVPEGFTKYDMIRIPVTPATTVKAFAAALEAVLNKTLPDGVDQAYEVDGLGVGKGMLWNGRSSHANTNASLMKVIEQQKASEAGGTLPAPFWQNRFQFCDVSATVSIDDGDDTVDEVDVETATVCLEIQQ

[3] = biological target: AMP-activated protein kinase, AMPK (Homo sapiens) (UniProt P54646+O43741+P54619+Q9UGJ0+Q9Y478+Q13131+Q9UGI9); experiment: AMP-dependent Kinase enzyme assay. An in vitro enzyme assay that detects ADP turnover that is directly proportional to AMPK activity. This uses naive AMPK that is activated during the assay with MK-8722; type: functional; details: 30 µM
[4] = biological target: Sialic acid-binding Ig-like lectin 9 (Homo sapiens) (UniProt Q9Y336); experiment: Hs-Siglec9 ALPHAscreen SOP 20170721; details: 10 µM
Sequence of Sialic acid-binding Ig-like lectin 9 (Homo sapiens) (Q9Y336 whole entry): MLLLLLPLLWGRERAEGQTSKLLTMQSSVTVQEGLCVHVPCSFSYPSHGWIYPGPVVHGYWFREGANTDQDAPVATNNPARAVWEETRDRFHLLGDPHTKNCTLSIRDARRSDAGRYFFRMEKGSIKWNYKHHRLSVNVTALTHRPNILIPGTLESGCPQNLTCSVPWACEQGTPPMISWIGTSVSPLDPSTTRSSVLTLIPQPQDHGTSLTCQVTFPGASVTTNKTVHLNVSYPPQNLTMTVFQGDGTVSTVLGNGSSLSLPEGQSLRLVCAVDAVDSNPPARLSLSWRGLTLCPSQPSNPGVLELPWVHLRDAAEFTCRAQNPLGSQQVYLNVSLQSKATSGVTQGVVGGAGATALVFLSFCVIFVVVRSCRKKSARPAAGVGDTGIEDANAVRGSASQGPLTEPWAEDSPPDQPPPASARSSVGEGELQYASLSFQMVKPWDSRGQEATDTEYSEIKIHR

Trypanosoma cruzi = experiment: Trypanosoma cruzi phosphomannomutase and mannose-1-phosphate guanylyltransferase assay; type: functional; details: 10 µM
[5] = biological target: T2, Arginase-2, mitochondrial (Homo sapiens) (UniProt P78540); experiment: in vitro enzyme assay to detect the production of urea directly proportional to the activity of Arginase II; type: functional; details: 33.3 µM; note: in the data most compounds retested in dose-response had high values
T2 sequence (whole entry): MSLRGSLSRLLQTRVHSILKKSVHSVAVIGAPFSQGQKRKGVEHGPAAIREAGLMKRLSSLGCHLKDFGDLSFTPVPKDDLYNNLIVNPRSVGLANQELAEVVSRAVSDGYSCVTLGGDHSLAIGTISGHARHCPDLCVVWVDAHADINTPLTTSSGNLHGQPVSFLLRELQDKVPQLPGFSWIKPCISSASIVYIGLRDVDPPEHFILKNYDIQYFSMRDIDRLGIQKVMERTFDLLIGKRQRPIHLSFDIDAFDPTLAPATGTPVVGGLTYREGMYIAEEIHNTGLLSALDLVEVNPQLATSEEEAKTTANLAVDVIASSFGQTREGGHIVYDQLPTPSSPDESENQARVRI

[6] = biological target: T3, Proteasome subunit beta (Trypanosoma cruzi) (UniProt O96673); experiment: Trypanosoma cruzi proteasome chymotrypsin-like activity (TcProtChymo) assay.; note: in the data most compounds retested in dose-response had high values; type: functional; details: 9.37 µM
T3 sequence (whole entry): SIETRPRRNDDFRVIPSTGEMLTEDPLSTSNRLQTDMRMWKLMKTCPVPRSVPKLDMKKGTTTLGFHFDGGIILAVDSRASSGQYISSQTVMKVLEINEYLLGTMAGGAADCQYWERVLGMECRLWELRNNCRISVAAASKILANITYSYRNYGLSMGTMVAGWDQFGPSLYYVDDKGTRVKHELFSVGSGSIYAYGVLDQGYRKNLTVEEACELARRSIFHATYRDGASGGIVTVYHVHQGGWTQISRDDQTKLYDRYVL

Homo sapiens = organism: Homo sapiens; experiment: To identify inhibition of the IFN signalling (Jak-Stat) pathway via expression of an eGFP reporter gene under the control of an IFN-stimulated response element (ISRE) containing MxA promoter.; type: functional; details: 30 µM
[7] = biological target: T4, Tyrosyl-tRNA synthetase, putative (Trypanosoma cruzi (strain CL Brener)) (UniProt Q4DSP6); experiment: Trypanosoma cruzi tyrosyl tRNA synthetase (TcYRS) _High Tyrosine SOP; type: functional; details: 30 µM; note: in the data most compounds retested in dose-response had high values
T4 sequence (whole entry): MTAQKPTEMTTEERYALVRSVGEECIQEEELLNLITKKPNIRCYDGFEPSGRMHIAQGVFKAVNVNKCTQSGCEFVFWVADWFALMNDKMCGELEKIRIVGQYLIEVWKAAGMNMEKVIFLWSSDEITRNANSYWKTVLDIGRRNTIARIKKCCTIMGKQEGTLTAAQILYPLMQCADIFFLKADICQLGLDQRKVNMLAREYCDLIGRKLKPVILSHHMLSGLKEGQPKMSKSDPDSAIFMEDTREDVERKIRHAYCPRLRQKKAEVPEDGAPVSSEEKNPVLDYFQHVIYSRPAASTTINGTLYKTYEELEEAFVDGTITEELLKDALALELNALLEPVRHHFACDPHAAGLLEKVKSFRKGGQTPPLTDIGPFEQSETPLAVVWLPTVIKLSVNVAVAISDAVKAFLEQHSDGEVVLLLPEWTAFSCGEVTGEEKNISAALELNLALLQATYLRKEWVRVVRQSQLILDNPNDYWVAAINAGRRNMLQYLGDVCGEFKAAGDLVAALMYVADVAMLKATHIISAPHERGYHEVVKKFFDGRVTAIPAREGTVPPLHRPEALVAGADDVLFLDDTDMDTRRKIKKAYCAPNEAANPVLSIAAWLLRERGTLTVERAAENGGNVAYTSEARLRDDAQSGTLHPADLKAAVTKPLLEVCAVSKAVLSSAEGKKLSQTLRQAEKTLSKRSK

[8] = biological target: T4, Tyrosyl-tRNA synthetase, putative (Trypanosoma cruzi (strain CL Brener)); experiment: Trypanosoma cruzi tyrosyl tRNA synthetase (TcYRS) SOP; type: functional; details: 30 µM
[9] = biological target: Chromo domain-containing protein 1 (Saccharomyces cerevisiae (strain ATCC 204508 / S288c) (Baker's yeast)) (UniProt P32657); experiment: ScCHD-1 Enzyme Inhibition Assay; type: functional; details: 30 µM; note: in the data most compounds retested in dose-response had high values
Sequence of Chromo domain-containing protein 1 (Saccharomyces cerevisiae (strain ATCC 204508 / S288c) (Baker's yeast)) (P32657 whole entry, the tested form may be a part): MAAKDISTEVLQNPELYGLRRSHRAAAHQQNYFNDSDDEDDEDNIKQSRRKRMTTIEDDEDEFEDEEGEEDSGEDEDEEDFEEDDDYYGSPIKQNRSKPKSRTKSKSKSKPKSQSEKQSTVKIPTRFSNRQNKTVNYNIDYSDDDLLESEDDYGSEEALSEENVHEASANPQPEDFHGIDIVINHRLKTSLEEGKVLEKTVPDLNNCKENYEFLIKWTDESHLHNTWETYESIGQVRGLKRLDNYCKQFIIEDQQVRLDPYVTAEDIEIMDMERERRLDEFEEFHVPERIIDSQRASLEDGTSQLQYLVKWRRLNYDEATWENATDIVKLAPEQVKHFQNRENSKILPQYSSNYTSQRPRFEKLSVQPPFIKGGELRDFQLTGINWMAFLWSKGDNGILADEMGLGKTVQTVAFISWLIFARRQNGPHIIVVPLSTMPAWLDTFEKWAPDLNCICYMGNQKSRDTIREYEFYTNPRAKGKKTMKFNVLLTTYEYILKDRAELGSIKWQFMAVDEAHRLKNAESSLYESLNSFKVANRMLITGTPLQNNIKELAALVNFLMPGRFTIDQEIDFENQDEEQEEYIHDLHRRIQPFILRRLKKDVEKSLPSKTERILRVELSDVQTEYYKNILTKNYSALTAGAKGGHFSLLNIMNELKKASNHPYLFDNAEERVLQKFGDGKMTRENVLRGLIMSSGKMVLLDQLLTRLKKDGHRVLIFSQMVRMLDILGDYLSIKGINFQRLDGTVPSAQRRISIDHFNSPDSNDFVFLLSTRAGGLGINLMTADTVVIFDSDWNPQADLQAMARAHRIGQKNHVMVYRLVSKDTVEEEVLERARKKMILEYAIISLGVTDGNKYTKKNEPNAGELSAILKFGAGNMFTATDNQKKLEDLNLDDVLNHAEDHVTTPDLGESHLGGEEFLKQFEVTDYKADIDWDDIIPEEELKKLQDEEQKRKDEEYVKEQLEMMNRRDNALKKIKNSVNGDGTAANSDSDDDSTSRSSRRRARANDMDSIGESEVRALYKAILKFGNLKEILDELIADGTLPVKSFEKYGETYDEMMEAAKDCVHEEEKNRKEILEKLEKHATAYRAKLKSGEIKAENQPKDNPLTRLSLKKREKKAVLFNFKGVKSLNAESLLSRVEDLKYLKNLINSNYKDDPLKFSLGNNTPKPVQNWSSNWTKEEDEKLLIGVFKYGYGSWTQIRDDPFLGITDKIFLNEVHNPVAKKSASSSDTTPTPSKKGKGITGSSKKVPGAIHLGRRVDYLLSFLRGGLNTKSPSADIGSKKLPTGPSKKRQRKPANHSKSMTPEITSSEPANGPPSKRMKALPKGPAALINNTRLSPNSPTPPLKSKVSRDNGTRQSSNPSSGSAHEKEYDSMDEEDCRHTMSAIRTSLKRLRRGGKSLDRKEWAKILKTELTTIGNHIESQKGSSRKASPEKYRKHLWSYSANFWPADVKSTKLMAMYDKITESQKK

Sequence of Protein translocase subunit SecA (Escherichia coli (strain K12)) (P10408 whole entry): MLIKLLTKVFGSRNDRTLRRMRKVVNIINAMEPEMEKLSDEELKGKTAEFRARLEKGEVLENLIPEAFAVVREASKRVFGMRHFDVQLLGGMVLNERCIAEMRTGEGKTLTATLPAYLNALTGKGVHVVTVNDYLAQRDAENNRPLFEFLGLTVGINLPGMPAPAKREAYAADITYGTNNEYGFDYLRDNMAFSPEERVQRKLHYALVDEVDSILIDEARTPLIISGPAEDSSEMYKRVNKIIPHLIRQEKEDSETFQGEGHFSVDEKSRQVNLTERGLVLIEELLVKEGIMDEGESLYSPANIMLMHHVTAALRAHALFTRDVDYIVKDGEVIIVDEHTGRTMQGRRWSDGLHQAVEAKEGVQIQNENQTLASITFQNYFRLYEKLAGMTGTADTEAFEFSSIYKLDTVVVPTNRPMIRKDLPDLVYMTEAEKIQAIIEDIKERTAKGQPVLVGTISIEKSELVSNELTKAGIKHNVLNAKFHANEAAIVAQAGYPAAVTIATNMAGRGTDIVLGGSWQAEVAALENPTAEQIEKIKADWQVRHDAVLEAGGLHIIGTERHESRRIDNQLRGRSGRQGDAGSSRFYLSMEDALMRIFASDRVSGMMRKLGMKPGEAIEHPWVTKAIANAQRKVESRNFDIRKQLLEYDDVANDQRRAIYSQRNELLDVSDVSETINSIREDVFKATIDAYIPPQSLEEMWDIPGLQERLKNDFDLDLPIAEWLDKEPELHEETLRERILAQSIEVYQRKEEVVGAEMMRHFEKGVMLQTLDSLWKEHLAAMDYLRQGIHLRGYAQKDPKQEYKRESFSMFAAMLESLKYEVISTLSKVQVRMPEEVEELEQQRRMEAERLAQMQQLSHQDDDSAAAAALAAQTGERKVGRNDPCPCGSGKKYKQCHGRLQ

Structure (SMILES) | Percent Effect [1] | Percent Effect [2] | Percent Effect [3] | Percent Effect [4] | Percent Effect (Trypanosoma cruzi) | Percent Effect [5] | Percent Effect [6] | Percent Effect (Homo sapiens) | Percent Effect [7] | Percent Effect [8] | Percent Effect [9]
CSCc1cccc(S(=O)(=O)N2CCC(C)CC2)c1 | -5.58% | -4% | 7.56% | 1.46% | -5.5% | -5.11% | 7.39% | 27.8% | -11.6% | -10.3% | -6.13%
COc1ccc(NC(C)C(=O)N2CCN(Cc3ccccc3)CC2)cn1 (configuration not stated) | -0.598% | -2.74% | -258% | -6.68% | -0.783% | 3.18% | -6.21% | 4.99% | 1.07% | 0% | -0.618%
CCc1cc(N2CCCNCC2)n2nc(C)c(C)c2n1 | -1.91% | 8% | 2.19% | 2.6% | -3.41% | 3.65% | 16% | 12.2% | 1.64% | 11.1% | -6.23%
Cc1noc(C(C)C)c1C(=O)NCc1cc(F)cc(F)c1 | -3.99% | 15.6% | 7.66% | -1.87% | -7.12% | 3.92% | 11.5% | 17.8% | 3.88% | 14.6% | -9.23%
Cc1ccc(N2CC3(CCN(C(=O)c4ccoc4)C3)C2)nn1 | -2.51% | 15.6% | 2.65% | 11.4% | 3.64% | -143% | 9.48% | 0.925% | 5.38% | 13.6% | -5.33%
COc1cc(CN(C(=O)Nc2cccnc2OC)C2CC2)ccc1O | -3.67% | 2.6% | 7.29% | 11.9% | -2.25% | -0.712% | 5.91% | 23.5% | 3.88% | 12.2% | -4.72%
COc1cc2cc(C(=O)O)n(C)c2c(OC)c1OC | 2.1% | -9.33% | 13.7% | 8.78% | -4.71% | -5.46% | 13.9% | 1.84% | -3.17% | -5.13% | -10%
COc1ncccc1CNC(=O)NC1CCOc2ccccc21 (configuration not stated) | -3.57% | 5.41% | -0.164% | 13.2% | 5.48% | 0.185% | -4.85% | 10.6% | 0% | 13.4% | -3.69%
CC(CNC(=O)N1CCSCC1)Cc1cccs1 (configuration not stated) | -4.11% | 0% | 0.113% | -1.72% | -0.195% | -2.08% | 5.83% | 1.53% | 4.95% | 6.1% | -3.96%
O=C(Nc1cnn(CCN2CCOCC2)c1)c1ccccn1 | -3.13% | 10.5% | 3.43% | 9.01% | 3.38% | 0% | 5.85% | -7.34% | 5.39% | 12.2% | 0.887%
Cc1ccc(NC(C)C(=O)NCc2cccs2)cc1C (configuration not stated) | -1.89% | 16.4% | 6.74% | 8.58% | 0.196% | -4.54% | 17.8% | 21.3% | -1.07% | 20% | -5.22%
CNS(=O)(=O)c1cccc(C(C)NCc2ccccc2)c1 (configuration not stated) | -0.281% | -2.7% | 1.68% | -2.19% | -5.08% | 1.67% | 3.63% | -5.59% | 2.97% | 1.22% | -1.16%
CCC(C)(C)NC(=O)Cn1nc(C)nc1-c1cccc(C)c1 | -4.79% | 20.8% | 3.98% | -4.39% | -3% | 1.07% | 7.26% | 14.5% | 9.71% | 21.9% | -6.87%
CS(=O)(=O)N1CC[C@H]2O[C@H](C(=O)NCCc3ccncc3)CC[C@H]21 | -7.37% | 0% | 5.86% | -3.48% | -2.51% | -57.5% | -1.03% | 15% | 2.08% | -15% | 3.45%
Cc1cc2cc(C(=O)N[C@@H]3CC[C@@H](N4CCOCC4)[C@@H]3O)ccc2o1 | 1.28% | 17.6% | 5.33% | -5.41% | 2.57% | -0.232% | 13.4% | 29.4% | 5.38% | 3.9% | -10.2%
CCOCC(=O)N1CCC(Oc2ccc(C(F)(F)F)cn2)CC1 | 0.852% | 5.2% | 2.97% | 4.76% | -5.42% | 13.6% | 15.1% | 12.1% | 0% | 3.85% | -4.83%
CN(C)S(=O)(=O)N1CC[C@@H]2CN(Cc3cnn(C)c3)C[C@@H]2C1 | -6.2% | -2.6% | 26.8% | -2.67% | -4.63% | 0.645% | 0.696% | 33.3% | -1.06% | -1.28% | -3.27%
Cn1ccc(C(=O)NC2CCC23CCN(C(=O)c2ccncc2)CC3)c1 (configuration not stated) | 3.11% | 11% | -2.76% | 16.4% | -3.17% | 0% | 13.6% | 3.03% | 5.21% | 13.6% | 0.95%
COc1ccc(OCc2cc(C(=O)N3CCN[C@H](C)C3)n[nH]2)c(Cl)c1 | -0.706% | 5.41% | 0.0243% | -0.0327% | -4.63% | 2.86% | 14.5% | 5.15% | 2.65% | 9.76% | -3.55%
CC(C)(O)CN1CCN(C(=O)c2cc3ccccc3c(=O)[nH]2)CC1 | 0.132% | 2.63% | 5.98% | -1.12% | -3.6% | -2.37% | 7.57% | -8.77% | 7.45% | 13% | -5.58%
O=C(c1ccc(Cl)o1)N1CCCN(Cc2cscn2)CC1 | -5.01% | 15.6% | -7.43% | -4.3% | 4.02% | -2.74% | 16.1% | 0.576% | 6.67% | 14.1% | -17.3%
O=C(CC1CC1)NCc1cc(=O)n2c(n1)CN(Cc1ccoc1)CCC2 | -2.92% | -11% | -1.08% | 0.919% | 7.34% | -1.2% | 18.9% | 4.85% | 3.12% | 6.17% | -3.77%
